HCV inhibitor: HCV inhibition. Huh7.5.1 HCVcc-Cre infection, luciferase reporter, 44 h. Potency, µM (series often up to 41.8 µM), without a hit: at the highest dose activity change, negative = inhibition, most hits filed as inhibitors. 340,000 compounds, 3.4% hits. AID 651820; also: potency is read from the fitted curve at half-maximal effect; % is scaled to controls: 0 for no effect and ±100 for the full control effect
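Reporter virus HCVcc-Cre (~0.5 moi) infects cells exposed to compound; seeding density 1,000 cells/well with 4 h settling beforehand. Luminescence, 15 sec read, taken 44 h post-infection following a 15 min RT substrate incubation.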
HCMV inh: human cytomegalovirus inhibition | HFF cells, HCMV-luciferase reporter, 72 h; active compounds read low | activity change, negative = inhibition, % at 57.5 µM | 410,000 compounds, 4.5% hits | AID 1259415; in the data active = activity change below about -60%; inconclusive = no clear call, values can overlap the other calls; inactive = above about -39%; also: % is scaled to controls: 0 for no effect and ±100 for the full control effect
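Human foreskin fibroblasts infected with luciferase-reporter HCMV at MOI 1 PFU/cell, compounds at two doses. Luciferase measured 72 h post infection; normalized to buffer-only basal and Salinomycin (10uM) controls.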
Pf growth 48h: P. falciparum growth inhibition at 48 hours (one generation). P. falciparum luciferase growth in erythrocytes, 48 h. 310,000 compounds, 5.9% hits. AID 504832. Potency, µM (titrated, usually from 28.7 µM), for inactives: at the top dose activity change, negative = inhibition, hits mostly inhibitors; also: potency is read from the fitted curve at half-maximal effect; % is scaled to controls: 0 for no effect and ±100 for the full control effect
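First compound was added to culture medium, then infected red cells at 0.1% parasitemia and 2% hematocrit (final). After incubation at 37 C under 5% CO2, luciferase detection reagent was dispensed and light output recorded.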
Cycloheximide cs: affects cycloheximide protein synthesis inhibition readout, counter-screen | cell reporter, cycloheximide protein synthesis inhibition counterscreen | AID 2314 | max response, % | 300,000 compounds, 12% hits; in the data active = max response mostly above about 13%, no sharp cut-off; inactive = mostly below about 14%; also: read at 38.3 µM for the half of the compounds with a filed dose; 0% is about no effect
Shiga inhibitor: Shiga toxin inhibition. Vero cells, Shiga toxin protein synthesis inhibition reporter. inhibition, % at 38.7 µM. 290,000 compounds, 9.2% hits; in the data active = inhibition mostly above about 28%, no sharp cut-off; inactive = mostly below about 43%; also: 0% is about no effect
Pf growth 96h: P. falciparum growth inhibition at 96 hour, primary screen for plastid delayed-death inhibitors; P. falciparum luciferase reporter growth, 96 h; Potency, µM (titrated, usually from 28.7 µM), inactives show at the top dose activity change, negative = inhibition, actives largely listed as inhibitors; 320,000 compounds, 6.9% hits; AID 504834; also: potency is read from the fitted curve at half-maximal effect; % is scaled to controls: 0 for no effect and ±100 for the full control effect
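P. falciparum expressing integrated firefly luciferase grown in erythrocytes (2% hematocrit, 0.05% parasitemia final) with compounds for 96 hours at 37 C, 5% CO2. Growth inhibition read as loss of luminescence after adding luciferase detection reagent.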
An asterisk follows results filed as active; ? = inconclusive; . = not tested or not shown; [ ] = another dose, or the depositor's remark. This is a sample that favours compounds with a hit; in the whole collection about 21% have one here. Unless noted, calls follow the shape of the dose curve; as a rule, active = well fitted inhibition curve with a large enough effect; inconclusive = small, poorly fitted or top-dose-only effect, or another doubt; inactive = no such curve, though single readings can be large or run the other way.

SMILES	HCV inhibitor	HCMV inh	Pf growth 48h	Cycloheximide cs	Shiga inhibitor	Pf growth 96h
CCC(C)n1c(SCc2ccc(C(C)(C)C)cc2)nc2ccsc2c1=O (configuration not stated)	.	-9.2	.	.	.	.
CCC(C)(C)C1CCC2(CC1)NC(=S)N(c1ccccc1)N2 (configuration not stated)	9.5%	27.0	-12.1%	34.8*	97.5*	-15.6%
Nc1nnc(SCC(=O)OCC(=O)c2ccccc2Br)s1	4.0%	-31.5	-4.0%	-4.1	2.2	24.5%
Cc1ccc2c(c1)COc1c3ccc(C(=O)NCCO)cc3nn1-2	-20.6%	53.6	279.5%	61.2*	73.8*	16.4%
COc1ccc2cc(CNc3ccc(OC)c(OC)c3)c(=O)n(CC(=O)Nc3ccc(C)cc3)c2c1	.	-18.9	.	.	.	.
Cn1c(=O)c(C(=O)Nc2ccccc2S(N)(=O)=O)c(O)c2ccccc21	8.3%	-1.2	19.8%	13.0*	22.2	55.3%
Cc1ccc(N2CC(C(=O)Nc3nnc(SCCN4CCOCC4)s3)CC2=O)cc1C (configuration not stated)	.	-4.8	?	-2.2	-2.5	?
CC/C(=N\NC(=S)Nc1cccc(C)c1)c1ccccc1	-17.1%	-22.3	9.28µM*	16.7	30.5	?
COC(=O)COc1ccc(/C=N/NC(=O)CN(c2ccccc2OC)S(=O)(=O)c2ccccc2)cc1	?	-99.8*	-21.7%	1.9	6.8	?
Cc1ccsc1CN(C(=O)c1ccc(OCC(C)C)cc1)C1CCS(=O)(=O)C1 (configuration not stated)	.	55.9	.	.	.	.
CC(=O)[C@H]1[C@H](C#N)CC2C3CC=C4C[C@@H](O)CCC4(C)C3CCC21C (some centres not stated)	.	.	.	-1.4	-4.2	.
CCOC(=O)/C(C#N)=C1/C=CN(C)C(C)=N1	13.1%	47.8	12.7%	14.5	10.5	-5.4%
CCCSc1nc2c(=O)[nH][nH]c(=O)c2n1Cc1ccccc1	7.6%	-4.1	-17.7%	-1.1	12.3	6.3%
COc1cccc(N2CCN(C(=O)CCCCCNc3nc(=S)[nH]c4ccccc34)CC2)c1	11.2µM*	-62.3*	-10.4%	-4.7	-16.3	14.0%
CC(C)OCCCNC(=O)CCCC(=O)Nc1ccc(OCCc2ccccc2)cc1	4.1%	9.6	-20.8%	2.9	1.2	?
O=C(c1ccc(F)cc1F)N1CCN(c2ncccn2)CC1	17.8%	2.4	36.3%	-1.8	-20.7	122.7%
C/C1=C\CCC2C(/C=C(\C)CC1)OC(=O)C2CN1CCCCC1 (configuration not stated)	-28.8%	-15.8	?	8.2	-1.5	?
N#Cc1nc(COc2ccccc2Cl)oc1NCc1ccc(F)cc1	9.2%	5.1	28.6%	9.2	12.1	5.6%
Cc1ccc(C(=O)Cn2nnc3ccccc32)cc1	-1.4%	-1.4	137.4%	37.5*	65.6*	11.7µM*
O=C(O)CCn1c(CO)nc2ccccc21	16.9%	-13.3	7.7%	-3.6	1.7	60.5%
N#Cc1ccc(-n2nccc2-c2cnc3n(c2=O)CCS3)cc1	4.2%	-18.1	.	25.6*	2.1	18.9%
COc1cccc(N2CCN(C(=O)CN3C(=O)NC(C)(c4ccc5ccccc5c4)C3=O)CC2)c1 (configuration not stated)	11.2µM*	?	?	.	.	?
CC(C)CC(=O)Nc1ccc2c(c1)nc(CCN1CCCCC1)n2C	-2.3%	56.0	?	-5.1	-12.3	13.1µM*
CCC(=O)N1c2ccc(S(=O)(=O)CCC(=O)NCc3cccc(OC)c3)cc2CC1C (configuration not stated)	.	3.6	.	.	.	.
CCCCCC(=O)NC(=S)NC1C2CC3CC(C2)CC1C3 (configuration not stated)	?	196.4	4.65µM*	7.2	16.8	3.7µM*
SMILES	HCV inhibitor	HCMV inh	Pf growth 48h	Cycloheximide cs	Shiga inhibitor	Pf growth 96h
N/C(=N\NC(=O)c1sccc1OCc1ccc(Cl)cc1Cl)c1ccccn1	?	?	3.29µM*	3.5	-4.8	?
Cn1c(=NC(=O)COc2ccccc2)sc2cccc(F)c21	?	-16.2	110.1%	14.4	-9.7	83.3%
Cc1ccc(S(=O)(=O)N2CCCN(S(=O)(=O)c3ccc4ccccc4c3)CC2)cc1	?	-31.6	?	-0.7	7.8	10.4µM*
O=C1CC(C(=O)N2CCN(c3ccccc3O)CC2)CN1Cc1ccccc1 (configuration not stated)	6.1%	54.3	-7.8%	.	.	?
COc1ccc(C2=C(C=Nc3c(C)n(C)n(-c4ccccc4)c3=O)C(c3ccccc3C)c3ccccc3O2)cc1OC (configuration not stated)	?	4.7	0.329µM*	3.8	-3.5	.
N#Cc1cc2ccccc2n2nnnc12	12.6%	-12.1	9.7%	-0.6	-4.1	42.6%
COc1ccc(S(=O)(=O)N2CCN(C(=O)c3c(C)nn(-c4ccccc4)c3Cl)CC2)cc1	-12.4%	30.9	0.0%	10.8	-14.6	4.65µM*
COc1ccc(C(=O)Nc2ccc(-c3cc4ccccc4oc3=O)c(C)c2)cc1Br	.	-13.7	.	.	.	.
COc1ccc(-c2csc(NC(=O)c3c(OC)cccc3OC)n2)cc1	?	-15.6	5.86µM*	-3.0	-7.6	?
Cc1ccc(C)c(N2CCN(c3cnn(-c4nc5ccccc5s4)c(=O)c3Cl)CC2)c1	9.7%	59.7	193.5%	64.5*	137.8*	217.8%
C=CCOc1ccc(/C=C/C(=O)OCc2csc(CC(=O)Nc3ccccc3C)n2)cc1	-2.7%	-20.3	?	.	.	?
C=CCNC(=O)/C(C#N)=C/c1ccc(C)o1	8.9%	-25.8	9.8%	13.5	31.6	10.6%
CC(=O)c1cc(F)ccc1OCC(=O)N1CCN(c2ccc(F)cc2)CC1	?	-27.5	4.15µM*	-3.3	-5.2	-24.6%
S=C(NNc1ccnc2cc(Cl)ccc12)Nc1ccccc1Cl	?	-24.2	?	22.8*	51.5	0.0%
CN(C)CCN(CC1CCCN(Cc2ccccc2F)C1)C(=O)c1ccc(F)cc1 (configuration not stated)	?	-22.9	?	0.7	-9.1	0.0%
CCOC(=O)c1ccc(NC(=O)C(C)NS(=O)(=O)c2ccc(OC)cc2)cc1 (configuration not stated)	-5.4%	-6.3	?	-3.3	-1.2	2.7%
COC(CNC(=O)C(=O)Nc1cc2c3c(c1)CC(=O)N3CCC2)OC	8.2%	-16.7	20.6%	7.2	9.9	36.0%
CCN(CC)C(=O)CC(c1ccc(N(C)C)cc1)c1c(OC)cc(OC)c2ccc(=O)oc12 (configuration not stated)	-39.2%	-15.2	8.28µM*	-4.3	16.0	10.4µM*
Cc1noc(C(=O)Nc2ccc(F)cc2F)c1Cl	13.7%	1.1	73.6%	31.3*	43.6	57.1%
O[C@H]1C[C@H](c2ccccc2)N(CC2CCCCC2)C[C@@H]1n1cc(-c2ccc(F)cc2)nn1	.	-100.8*	.	.	.	.
O=C(O)c1cc(NC(=O)c2cccc(F)c2)cc(NC(=O)c2cccc(F)c2)c1	25.3%	38.2	-2.8%	0.3	-10.6	3.9%
